# Assay results from PubChem BioAssay.
# Active and inactive are the calls of the source.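 The calls were made as follows, unless noted: active = inhibition above 20% together with a positive visual image hit; inconclusive = visual image hit but inhibition not above 20%; inactive = no visual image hit.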
# How the values were obtained:
# [1] = inhibitors of TNFa-induced NFkB p65 translocation, primary screen, imaging, HUVEC, MLSMR starter and 10KST1 sets (AID 438); settings: HUVEC TNFa-induced p65 nuclear translocation; cell count: measured here: nuclei count (cytotoxicity indicator), at 2.08 µM; inhibition: at 2 µM, stronger effect = higher value, 0% TNFa-plus-vehicle, 100% no-TNFa wells;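 also: compound added about 3h40 before a 20 min TNFalpha stimulation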;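 as to inhibition: signal is the nuclear over cytoplasmic p65 intensity ratio per well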
# [2] = inhibitors of mutant huntingtin aggregation, primary screen, imaging, exon1htt(103Q)mCFP cells, high-content imaging (AID 483;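 active = visual image review flags a hit and inhibition of aggregation exceeds 20%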;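 also: compound exposure lasted 3 days before fixation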;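 as to nuclei count: percent of the per-plate median nuclei count of sample wells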); settings: exon1htt(103Q)mCFP cell line, aggregate imaging, at 2 µM; inhibition of aggregation: stronger effect = higher value; nuclei count: measured here: cell count, toxicity
# [3] = inhibitors of E-selectin induction by TNFa, primary screen, imaging, HUVEC, immunofluorescence, MLSMR starter and 10KST1 sets (AID 487;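 active = visually confirmed hit in the image check and inhibition above 20%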;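 as to inhibition: signal is fraction of cell area covered by stained E-selectin grains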;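 as to nuclei count: 100% = median nuclei count of all wells on the same plate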); settings: HUVEC TNFalpha-induced E-selectin immunofluorescence imaging, at 2 µM; inhibition: stronger effect = higher value; nuclei count: measured here: cell number, toxicity
# [4] = molecular target: Voltage-gated potassium channel subunit beta-2 (Rattus norvegicus) (UniProt P62483); assay: KvBeta enzyme negative modulators, primary screen, biochemical, NADPH fluorescence (AID 622;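 active = fluorescence slope higher than the sample average by over 3 SD, cut at about -0.22 in these data, passing the limit was not always enough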;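 also: slope of raw intensity against log time taken from 70 to 1610 s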); settings: recombinant KvBeta, 4-cyanobenzaldehyde reduction, at 10 µM, stronger effect = higher value
# Sequence of Voltage-gated potassium channel subunit beta-2 (Rattus norvegicus) (P62483 whole entry, looked up): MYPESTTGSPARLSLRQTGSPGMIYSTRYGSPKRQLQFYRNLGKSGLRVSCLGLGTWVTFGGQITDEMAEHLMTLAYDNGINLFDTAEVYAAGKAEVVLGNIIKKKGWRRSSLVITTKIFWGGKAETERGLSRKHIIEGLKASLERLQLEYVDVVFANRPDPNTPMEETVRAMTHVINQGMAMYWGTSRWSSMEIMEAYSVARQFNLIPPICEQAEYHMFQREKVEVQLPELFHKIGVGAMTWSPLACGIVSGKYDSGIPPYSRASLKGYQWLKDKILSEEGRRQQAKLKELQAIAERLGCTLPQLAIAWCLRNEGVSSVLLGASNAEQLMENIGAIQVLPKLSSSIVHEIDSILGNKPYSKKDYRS
# [5] = molecular target: Voltage-gated potassium channel subunit beta-2 (Rattus norvegicus) (UniProt P62483); assay: KvBeta positive modulators, primary screen, biochemical, NADPH fluorescence (AID 623;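 active = NADPH fluorescence slope more negative than the mean of all samples by about 3 SD, 99.7% confidence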;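 also: fluorescence intensity change per second fitted from 20 to 320 s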); settings: Recombinant KvBeta, NADPH fluorescence decrease slope, 10 min; at 10 µM; stronger effect = lower value
# [6] = molecular target: Muscarinic acetylcholine receptor M4 (Homo sapiens) (UniProt P08173); assay: compounds altering M4/GIRK thallium flux, either direction, primary screen, M4 allosteric agonist project, cell-based, HEK293 M4/GIRK, BTC-AM (AID 625;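 active = fluorescence slope after compound addition differing from the mean of all tested samples at 99.7% confidence, mostly higher but some lower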;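 also: thallium influx through GIRK channels coupled to M4 in HEK293 cells with BTC-AM dye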); settings: at 10 µM, actives lie on both sides
# Sequence of Muscarinic acetylcholine receptor M4 (Homo sapiens) (P08173 whole entry, looked up): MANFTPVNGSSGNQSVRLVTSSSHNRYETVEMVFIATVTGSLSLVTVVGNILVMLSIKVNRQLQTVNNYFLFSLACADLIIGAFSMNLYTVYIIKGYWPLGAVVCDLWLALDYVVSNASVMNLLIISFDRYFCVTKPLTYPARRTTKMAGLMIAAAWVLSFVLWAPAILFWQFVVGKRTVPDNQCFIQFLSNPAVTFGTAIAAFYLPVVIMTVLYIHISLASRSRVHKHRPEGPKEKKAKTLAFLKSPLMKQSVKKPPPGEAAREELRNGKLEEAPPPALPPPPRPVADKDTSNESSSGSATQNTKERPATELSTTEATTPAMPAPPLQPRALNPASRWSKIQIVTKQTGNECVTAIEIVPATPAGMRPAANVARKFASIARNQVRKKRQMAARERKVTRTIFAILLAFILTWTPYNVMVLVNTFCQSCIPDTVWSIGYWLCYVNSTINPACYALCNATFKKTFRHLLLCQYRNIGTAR
# [7] = inhibitors of Sendai virus-induced IRF3 signaling, primary screen, TLR/RLR signaling modifier project, cell-based, Sendai virus stimulus, luciferase, 10K MLSCN set (AID 602276;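 active = inhibition at or above 50% at 10 µM; inactive = inhibition below 50%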;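 also: firefly luciferase from ISG56 promoter only with Renilla not read in this screen; 0% = Sendai virus plus DMSO and 100% = medium plus DMSO without virus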); settings: HEK293 RL24 IRF3 luciferase reporter, at 10 µM, stronger effect = higher value
# [8] = inhibitors of poly I:C-induced TLR3 signaling, primary screen, cell-based, poly I:C stimulus, luciferase, 10K MLSCN set (AID 602277;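 active = inhibition of the reporter signal at or above 50%; inactive = inhibition below 50%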); settings: HEK293-TLR3 RL24 IRF3 luciferase reporter, at 10 µM, stronger effect = higher value
# [9] = DUSP6 inhibitors restoring Erk phosphorylation by chemical complementation, primary imaging in DUSP6-transfected HeLa (AID 609;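 active = compounds giving at least 50% inhibition in the cell-based MKP-3 phosphatase rescue imaging test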;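 as to inhibition: phospho-Erk level distribution per well compared with pooled transfected vehicle control wells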); settings: HeLa MKP-3 transfected, phospho-Erk imaging KS statistic, at 10 µM, cells stimulated with TPA for 15 min
# [10] = molecular target: Dual specificity protein phosphatase 6 (Homo sapiens) (UniProt Q16828); assay: as above; settings: HeLa MKP-3 transfected, phospho-Erk imaging KS statistic; at 10 µM; stronger effect = higher value; cells stimulated with TPA for 15 min
# Sequence of Dual specificity protein phosphatase 6 (Homo sapiens) (Q16828 whole entry, looked up): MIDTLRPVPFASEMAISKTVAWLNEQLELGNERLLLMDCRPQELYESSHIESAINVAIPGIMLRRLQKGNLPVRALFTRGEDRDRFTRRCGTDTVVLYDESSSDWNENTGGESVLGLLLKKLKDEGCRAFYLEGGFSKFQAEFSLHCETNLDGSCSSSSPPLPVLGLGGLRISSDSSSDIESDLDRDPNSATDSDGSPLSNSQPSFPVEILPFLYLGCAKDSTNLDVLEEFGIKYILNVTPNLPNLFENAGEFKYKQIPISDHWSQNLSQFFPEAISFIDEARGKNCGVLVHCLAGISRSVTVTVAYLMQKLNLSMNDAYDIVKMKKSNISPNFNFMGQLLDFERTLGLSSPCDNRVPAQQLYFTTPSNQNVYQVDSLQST
# [11] = molecular target: Alpha-2C adrenergic receptor (Homo sapiens) (UniProt P18825); assay: modulators of alpha2C/GIRK thallium flux, primary screen, cell-based, HEK293 alpha2C/GIRK1/2 (AID 624;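 active = fluorescence slope after compound addition differing from the mean of all screened samples at 99.7% confidence, in either direction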;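 also: slope of fluorescence ratio to pre-addition baseline per second over 15 to 24 s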); settings: thallium flux BTC fluorescence, at 10 µM, actives lie on both sides
# Sequence of Alpha-2C adrenergic receptor (Homo sapiens) (P18825 whole entry, looked up): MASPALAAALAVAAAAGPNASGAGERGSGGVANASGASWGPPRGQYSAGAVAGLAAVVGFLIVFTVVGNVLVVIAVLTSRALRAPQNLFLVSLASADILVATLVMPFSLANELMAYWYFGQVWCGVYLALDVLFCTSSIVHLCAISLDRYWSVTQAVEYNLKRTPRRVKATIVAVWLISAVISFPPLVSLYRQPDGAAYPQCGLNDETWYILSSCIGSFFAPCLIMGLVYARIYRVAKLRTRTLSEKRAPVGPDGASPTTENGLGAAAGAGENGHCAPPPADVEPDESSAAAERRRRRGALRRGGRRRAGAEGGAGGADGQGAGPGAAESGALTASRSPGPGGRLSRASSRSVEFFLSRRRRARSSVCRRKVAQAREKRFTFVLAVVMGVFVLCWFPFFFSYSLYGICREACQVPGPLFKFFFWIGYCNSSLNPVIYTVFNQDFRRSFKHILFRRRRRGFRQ
# [12] = measured here: cell density z-score
# [13] = measured here: nuclear c-Myc green intensity z-score
# [14] = measured here: nuclear pErk red intensity z-score, stronger effect = higher value
SMILES,cell count [1],inhibition [1],inhibition of aggregation [2],nuclei count [2] [%],inhibition [3],nuclei count [3] [%],fluorescence slope [4],NADPH fluorescence slope [5],fluorescence slope [6],inhibition [7],inhibition [8],"z-score [9, 12]","z-score [9, 13]","z-score [9, 14]",inhibition [10],slope [11]
CSC(=O)CC(=O)NC(=O)c1ccccc1,373,0% (inactive),-2.5% (inactive),90,-76.9% (inactive),159,-0.605 (inactive),1.1e-06 (inactive),0.00374 (inactive),7.05% (inactive),5.94% (inactive),,,,,
CC(=O)c1cc(-c2ccccc2)n(CC(=O)N2CCC(N3CCCCC3)CC2)c1C,263,7.9% (inactive),-0.7% (inactive),96.8,-37.4% (inactive),115,-0.545 (inactive),-3.5e-05 (inactive),0.00662 (inactive),14.8% (inactive),30.7% (inactive),,,,,
C/C(N)=C(\C#N)C(=O)NCCc1ccccn1,326,-1.7% (inactive),-11.6% (inactive),106,-26.9% (inactive),102,-0.613 (inactive),2e-05 (inactive),0.00369 (inactive),7.83% (inactive),13.8% (inactive),,,,,
COC(=O)c1sc(S(=O)(=O)Nc2ccc3cn[nH]c3c2)c(C(=O)OC)c1C,392,1% (inactive),23.4% (inactive),80,-83.8% (inactive),100,-0.533 (inactive),5.3e-06 (inactive),0.0043 (inactive),13.4% (inactive),31.2% (inactive),,,,,
Cc1nc(NCCNC(=O)c2ccco2)c2c(C)c(C)sc2n1,803,-4.2% (inactive),-8.7% (inactive),136,-34.1% (inactive),117,-0.548 (inactive),1.6e-05 (inactive),0.00498 (inactive),12.1% (inactive),6.83% (inactive),,,,,
CCCCc1oc2ccccc2c1C(=O)c1cc(I)c(OCCN(CC)CC)c(I)c1,651,-9% (inactive),,,-235% (inactive),136,-0.467 (inactive),-4.3e-05 (inactive),,9.88% (inactive),43.5% (inactive),0.542,-0.674,0.954,5.42% (inactive),0.00817 (inactive)
Cc1cc(NC(=O)COc2ncnc3sc(C)c(C)c23)no1,418,1.3% (inactive),-2.1% (inactive),100,,153,-0.568 (inactive),-2.9e-05 (inactive),0.00692 (inactive),21% (inactive),21.4% (inactive),,,,,
O=C(COc1ccccc1)NCCSCc1ccco1,599,-59.2% (inactive),-13.8% (inactive),115,-71.2% (inactive),116,-0.271 (inactive),-2e-05 (inactive),0.00726 (inactive),-1.72% (inactive),-10.5% (inactive),,,,,
COc1ccc(OCc2nc(N)nc(Nc3cccc(C)c3C)n2)cc1,369,3.3% (inactive),-10.8% (inactive),102,,,-0.446 (inactive),-1e-06 (inactive),,4.49% (inactive),29% (inactive),,,,,0.00333 (inactive)
O=C(Nc1ccc2c(c1)OCO2)C1CCCN1C(=O)Nc1ccccc1F (stereo not drawn),432,9% (inactive),-11.8% (inactive),98.2,,135,-0.418 (inactive),3.8e-05 (inactive),0.0058 (inactive),16.1% (inactive),24.2% (inactive),,,,,
O=C(NCCN1CCOCC1)c1csc2c1CCCC2,643,-24.5% (inactive),22.6% (inactive),109,-109% (inactive),116,-0.257 (inactive),-1.1e-05 (inactive),0.0063 (inactive),12.1% (inactive),2.09% (inactive),,,,,
CC(C)(C)c1cc(C(=O)O)nn1-c1ccccc1,446,2.5% (inactive),2.7% (inactive),94.2,,130,-0.482 (inactive),-3.8e-05 (inactive),0.00539 (inactive),15.1% (inactive),24.6% (inactive),,,,,
COC(=O)c1c(C(=O)OC)n(CCCN)c2ccc(C)cc12,434,10.9% (inactive),1.8% (inactive),100,,152,-0.495 (inactive),-7.5e-06 (inactive),0.00606 (inactive),20.6% (inactive),34% (inactive),,,,,
CCOCCCNC(=O)CCNS(=O)(=O)c1ccc(C)cc1,547,-15% (inactive),-10.7% (inactive),90.3,,,-0.411 (inactive),-3.1e-05 (inactive),,-17.9% (inactive),22.8% (inactive),,,,,0.00305 (inactive)
COc1cccc(-c2cc(C(=O)Nc3cc(OC)c(OC)c(OC)c3)no2)c1,461,-4.5% (inactive),1.1% (inactive),55.1,-12.3% (inactive),97.2,-0.511 (inactive),-4.5e-05 (inactive),,,-2.13% (inactive),,,,,0.00712 (inactive)
Cc1ccc(S(=O)(=O)NCCCNC(=O)N2CCOCC2)cc1,769,-4.3% (inactive),1.3% (inactive),104,-103% (inactive),129,-0.461 (inactive),-4.9e-05 (inactive),0.00502 (inactive),17.8% (inactive),16.7% (inactive),,,,,
O=C(O)CC(C(=O)OCCOc1ccccc1)N1CCOCC1 (stereo not drawn),504,6.4% (inactive),,,-77.1% (inactive),109,,,,,,,,,,
COc1cccc(C(=O)Nc2cnc(NC(=O)c3ccco3)cc2C)c1,463,12.5% (inactive),-2.9% (inactive),98.1,,119,-0.567 (inactive),-5.3e-05 (inactive),0.00623 (inactive),5.68% (inactive),-23.5% (inactive),,,,,
COc1ccc(N2CCN(c3oc(COc4ccccc4)nc3C#N)CC2)cc1,449,9.4% (inactive),-7.4% (inactive),102,,155,-0.602 (inactive),-9.8e-06 (inactive),0.00622 (inactive),10.1% (inactive),3.38% (inactive),,,,,
CCOC(=O)CNC(=O)CSc1ncnc2c1cnn2-c1ccccc1,564,-9.2% (inactive),-10.3% (inactive),113,-69.6% (inactive),118,-0.562 (inactive),3.9e-05 (inactive),0.00493 (inactive),7.97% (inactive),8.26% (inactive),,,,,
c1ccc2[nH]c(CSc3nnc(-c4ccncc4)o3)nc2c1,388,-5% (inactive),5.8% (inactive),83,-20.9% (inactive),90.8,-0.497 (inactive),1e-06 (inactive),0.00421 (inactive),7.74% (inactive),13.2% (inactive),,,,,
Cc1cc2ncc(C(=O)Nc3ccccc3)c(C)n2n1,376,4.2% (inactive),-9.1% (inactive),101,27.5% (inactive),93.8,-0.54 (inactive),-1.5e-05 (inactive),0.00501 (inactive),1.55% (inactive),-14.2% (inactive),,,,,
Cc1ccc2nc(SC(C)C(=O)N3CCCC3)[nH]c2c1 (stereo not drawn),467,0% (inactive),9.4% (inactive),75.7,-59.3% (inactive),112,-0.478 (inactive),6e-05 (inactive),0.00661 (inactive),-21.2% (inactive),-39.7% (inactive),,,,,
Cc1ccccc1CS(=O)(=O)Cc1ccc(C(=O)NCCCN2CCOCC2)o1,434,5% (inactive),-1.9% (inactive),99,-156% (inactive),120,-0.586 (inactive),-2.7e-05 (inactive),0.00703 (inactive),-17.1% (inactive),-16.4% (inactive),,,,,
Cc1cnc(C(=O)NCCc2ccc(S(=O)(=O)NC(=O)NC3CCCCC3)cc2)cn1,609,0.1% (inactive),,,-102% (inactive),134,-0.474 (inactive),8e-06 (inactive),,12.9% (inactive),21.2% (inactive),-0.283,0.557,-0.42,12.4% (inactive),0.0053 (inactive)
CCOc1ccc(NC(=O)CSc2nnnn2CC(=O)O)cc1,482,-1.4% (inactive),-19.1% (inactive),112,-110% (inactive),122,-0.561 (inactive),-4.1e-05 (inactive),0.00555 (inactive),10.5% (inactive),14.4% (inactive),,,,,
CCOC(=O)c1c(C)oc2ccc(O)c(CN(C)C)c12,663,1.9% (inactive),16.5% (inactive),105,-211% (inactive),108,-0.551 (inactive),-6.7e-06 (inactive),0.00733 (inactive),8.53% (inactive),20% (inactive),,,,,
O=C1NC(c2ccccc2)(C(F)(F)F)SC2=NCCCN12 (stereo not drawn),429,4.8% (inactive),12.3% (inactive),106,,154,-0.482 (inactive),4.2e-05 (inactive),0.00455 (inactive),-6.22% (inactive),-13.6% (inactive),,,,,
CCOC(=O)c1ccc(COC(=O)CCc2nc3ccccc3[nH]c2=O)o1,410,10.6% (inactive),-18.4% (inactive),108,,147,-0.546 (inactive),1.7e-05 (inactive),0.00556 (inactive),15.9% (inactive),18.3% (inactive),,,,,
COc1ccccc1OCCn1c(=O)sc2ccccc21,478,9.8% (inactive),-14.7% (inactive),90.3,,152,-0.477 (inactive),1.7e-05 (inactive),0.0055 (inactive),1.53% (inactive),6.17% (inactive),,,,,
